This passage reports manual score results from PubChem BioAssay AID623911 (Vanderbilt High Throughput Screening Facility, 2012).

Structures are written as SMILES. Among all 2,100 compounds or so, about 770 (37%) were called active. The list shows a part of the results. A number with no mark means an inactive call.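 The calls were made as follows: active = by-eye trace score of 1 for enhancers or -1 for inhibitors, so actives lie on both sides (some results past the limit were not filed as active); inactive = score 0, or 3 fluorescent, or 4 baseline rise.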

Chain of G protein-activated inward rectifier potassium channel 2 (Homo sapiens) + G protein-activated inward rectifier potassium channel 1 (Homo sapiens) (P48051 whole entry, looked up): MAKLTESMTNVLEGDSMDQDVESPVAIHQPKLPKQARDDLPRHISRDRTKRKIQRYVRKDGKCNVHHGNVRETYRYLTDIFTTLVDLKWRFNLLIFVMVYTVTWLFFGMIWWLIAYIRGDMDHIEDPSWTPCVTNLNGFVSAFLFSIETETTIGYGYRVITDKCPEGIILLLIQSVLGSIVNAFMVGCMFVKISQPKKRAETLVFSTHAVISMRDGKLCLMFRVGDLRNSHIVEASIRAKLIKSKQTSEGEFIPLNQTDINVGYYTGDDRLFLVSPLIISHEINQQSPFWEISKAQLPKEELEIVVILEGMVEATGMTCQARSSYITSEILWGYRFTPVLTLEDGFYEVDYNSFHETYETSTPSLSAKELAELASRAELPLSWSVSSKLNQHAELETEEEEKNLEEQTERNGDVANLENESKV
Chain of G protein-activated inward rectifier potassium channel 2 (Homo sapiens) + G protein-activated inward rectifier potassium channel 1 (Homo sapiens) (P48549 whole entry, looked up): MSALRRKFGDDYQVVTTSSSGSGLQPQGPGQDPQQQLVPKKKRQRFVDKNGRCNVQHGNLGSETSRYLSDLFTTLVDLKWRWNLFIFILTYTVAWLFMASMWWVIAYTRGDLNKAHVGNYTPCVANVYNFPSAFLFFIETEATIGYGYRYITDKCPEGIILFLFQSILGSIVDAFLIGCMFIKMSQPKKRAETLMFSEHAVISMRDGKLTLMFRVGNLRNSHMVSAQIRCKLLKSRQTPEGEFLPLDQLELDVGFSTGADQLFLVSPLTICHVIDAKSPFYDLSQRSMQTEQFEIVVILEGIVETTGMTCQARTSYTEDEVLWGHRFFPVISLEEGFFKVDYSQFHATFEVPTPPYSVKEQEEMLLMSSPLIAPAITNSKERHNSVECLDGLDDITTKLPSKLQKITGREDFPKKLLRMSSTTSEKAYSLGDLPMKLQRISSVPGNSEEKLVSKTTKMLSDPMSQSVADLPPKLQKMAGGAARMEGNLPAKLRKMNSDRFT

This experiment addresses G protein-activated inward rectifier potassium channel 2 (Homo sapiens) + G protein-activated inward rectifier potassium channel 1 (Homo sapiens) (UniProt P48051+P48549). The experiment in a line: GIRK1/2 thallium flux modulators, retest, confirmation, cell-based, HEK293 rmGlu8/hGIRK1/2, FluoZin-2 (AID 623911). As to conditions: HEK293 rmGlu8/hGIRK1/2, thallium flux FluoZin-2; actives lie on both sides; glutamate co-added at its EC20 level.
As to `O=C(NNC(=S)Nc1cccc(C(F)(F)F)c1)c1cccc(Cl)c1`, the manual score was 0.5.

On to `CSc1ccccc1C(=O)Nc1cccc(C(C)=O)c1`, for which the manual score is 0.

As to `O/N=C/c1cc(Cl)ccc1OCc1cccc2ccccc12`, the manual score was 0.

As to `CCC1(C)CC(c2csc(N)n2)CCO1` (stereo not given), the manual score is 0.

For the compound `Cc1cccc(NC(=O)CN(c2ccc(C(C)C)cc2)S(=O)(=O)c2c(C)nn(C)c2C)n1`, the manual score is -0.5.

Take `CN1C=CC2=C(C#N)C(N)C(C#N)(C#N)C(c3ccccc3)C2C1` (stereo not given): the manual score is 3.

As for `COc1cc(NC(=O)CSCc2cnn(-c3ccccc3)c2-n2cccc2)cc(OC)c1`, the manual score was 0.

As for `CCOc1ccc(C(C)=O)cc1N1C(=O)C2C(C1=O)C1C=CC2C12CC2` (stereo not given), the manual score is 0.

On to `COc1ccccc1NC(=O)c1ccc(S(=O)(=O)N2CCCC2)cc1`, for which the manual score was 0.

`COc1cc(OC)c(NC(=O)CCNC(=O)Cn2cnc3ccccc3c2=O)cc1Cl`: the manual score is 0.

Regarding `COc1cc(Cl)cc2c1Sc1ccccc1/C2=C/CCN(C)C`, the manual score is -1 (active).

With `CC1CCCCN1CC(=O)Nc1ccc(Oc2ccccc2)cc1` (stereo not given), the manual score is 0.

Take `CCOC(=O)c1ccc(NC(=S)NC(=O)COc2ccccc2)cc1`: the manual score was 0.5.

With `S=c1[nH]nc(COc2ccccc2)n1C1CCCCC1`, the manual score was 0.

In the case of `O=C(NC(=S)N1CCc2ccccc21)c1ccccc1`, the manual score was 1 (active).

Regarding `O=C(CSCCO)Nc1ccccc1`, the manual score is 0.

Regarding `CC1=NN(C(N)=S)C(=O)C1N=Nc1ccc(C)cc1C` (stereo not given), the manual score is 0.5.

In the case of `Cc1ccc(NC(=O)Cc2c(Cl)cccc2Cl)cc1S(=O)(=O)N(C)C`, the manual score was 1 (active).

Regarding `Clc1ccccc1-c1nnc2sc(-c3ccccn3)nn12`, the manual score was 0.5.

With `Cc1sc2ncnc(SCc3ccco3)c2c1C`, the manual score was 0.

Regarding `Cc1cccc2c(=O)cc(C)n(CC(=O)N3CCCCC3)c12`, the manual score is 0.

Take `CC1(C)CC(=O)C2=C(C1)N(c1ccccc1)C(N)=C(C#N)C2c1ccsc1` (stereo not given): the manual score is -1 (active).

Take `CCOC(=O)c1[nH]c(C)c(C(=O)NC2CCCCC2)c1C`: the manual score was 0.

With `CCOc1ccc2nc(NC(=O)C(CC)Sc3nc(C)cc(=O)[nH]3)sc2c1` (stereo not given), the manual score was 0.

`Cc1ccc(NC(=S)N/N=C/c2c(Cl)cccc2Cl)c(C)c1`: the manual score was 0.

On to `FC(F)(F)c1cccc(NC(=S)NC2CCCC2)c1`, for which the manual score was 1 (active).

Consider `CCCCCCc1cc2cc(-c3nnc(-c4cc(OC)c(OC)c(OC)c4)o3)c(=O)oc2cc1O`, for which the manual score was 3.

`CCOC(=O)N1CCC(NC(=O)c2cnn3c2NC(c2ccco2)CC3C(F)(F)F)CC1` (stereo not given): the manual score was 0.

For the compound `Cc1ccc(Nc2cc(C)nn2-c2nc(C)cc(=O)[nH]2)cc1`, the manual score was 1 (active).

Turning to `Cc1ccccc1OCC(=O)N/N=C/c1cccn1C`, the manual score is 1 (active).

Regarding `COc1cc(C(=S)N2CCCC2)cc(OC)c1OS(=O)(=O)c1ccc(NC(C)=O)cc1`, the manual score was 0.

Regarding `COC(=O)c1ccc(N2C(=O)CC(Sc3n[nH]c(C)n3)C2=O)cc1` (stereo not given), the manual score is 0.

Consider `CC1CN(C2CC(C)(C)NC(C)(C)C2)CCC1=O` (stereo not given), for which the manual score is 0.

For `CC(C)Oc1cccc(C(=O)NC(=S)N2CCN(c3ccc(C(F)(F)F)cc3[N+](=O)[O-])CC2)c1`, the manual score was 1 (active).

Turning to `Cc1ccc(N2C=Nc3ccc(C)c4nc(C)cc2c34)cc1`, the manual score was -1 (active).

Regarding `CC(C)C1Cc2c(sc3c2c(=O)n(Cc2ccccc2)c2nncn32)CO1` (stereo not given), the manual score is 1 (active).

For the compound `COc1cccc2sc(Nc3nnc(-c4cccs4)o3)nc12`, the manual score was 1 (active).

Regarding `CCOc1ccc(N2C(=O)/C(=C/c3cc(OC)c(OC)c(OC)c3)N(CC(=O)OC)C2=S)cc1`, the manual score is 0.

As to `C/C(=N\O)C(C)NC(=O)c1ccccc1` (stereo not given), the manual score is -0.5.

Turning to `O=C(NC(=S)Nc1ccccc1N1CCCC1)c1ccc(-c2cccc([N+](=O)[O-])c2)o1`, the manual score is 0.

As for `CCOC(=O)c1cnn2c1[nH]c(=O)c1ccccc12`, the manual score is 1 (active).

Regarding `CCn1c(CCNC(=O)c2cccs2)nnc1SCC(=O)Nc1ccc(Cl)cc1`, the manual score is 0.

Turning to `O=C(NCCN1CCN(C(=O)Nc2ccccc2)CC1)Nc1ccccc1`, the manual score is 0.

As to `Cc1cccc(NC(=S)N2CCC(C(=O)c3ccc(F)cc3)CC2)c1C`, the manual score is 0.

Regarding `Cc1ccc(S(=O)(=O)c2c(C)cc(C)nc2Cl)c(C)c1`, the manual score was 0.

For `C=CCNC(=S)Nc1sc2c(c1C(=O)OCC)CC(C(C)C)OC2` (stereo not given), the manual score was 1 (active).

Consider `COC(=O)c1sc(N2C(=O)C(O)=C(C(=O)c3ccc(C)o3)C2c2ccc(F)cc2)nc1C` (stereo not given), for which the manual score was 0.

Take `Cc1nc(C)c(C(=O)Nc2ccc(Oc3ccccc3)cc2)o1`: the manual score was 1 (active).

On to `CCOC(=O)Cn1c(=O)oc2cc(S(=O)(=O)Nc3ccc(N(CC)CC)cc3C)ccc21`, for which the manual score is 0.

Consider `COc1cc(OC)cc(C(=O)NC(=S)NCCc2ccccc2)c1`, for which the manual score is 0.

For `CCC(CC)c1nnc(NC(=O)c2ccc3ccccc3n2)s1`, the manual score was 0.

On to `Cc1ccccc1Cn1c(=N)n(CC(O)c2ccco2)c2ccccc21` (stereo not given), for which the manual score was -1 (active).

Take `Cc1ccc(NC(=S)NCc2ccccc2)cc1[N+](=O)[O-]`: the manual score was 1 (active).

Take `CC1(C)CC(=S)Nc2ccccc2S1`: the manual score is 0.

Consider `C=CCn1c(=S)[nH]c2ccccc2c1=O`, for which the manual score was 1 (active).

For `Cc1cs/c(=N\N=C\c2cccc([N+](=O)[O-])c2)n1Cc1ccco1`, the manual score is 0.

As for `CCCn1c(=O)c2ccccc2n2c(SCCOc3ccccc3F)nnc12`, the manual score was -1 (active).

Turning to `CCOC(=O)c1c(C)oc2ccc(O)c(CN3CCCCC3)c12`, the manual score is -1 (active).

As to `O=C(COC(=O)CCC1CCCC1)Nc1nc2c(F)c(F)c(F)cc2s1`, the manual score is 0.5.

As to `COc1ccccc1C(c1nnnn1CCc1ccccc1)N1CCCCCC1` (stereo not given), the manual score was -1 (active).

Regarding `CC(/C=N/n1c(COc2ccccc2)n[nH]c1=S)=C\c1ccccc1`, the manual score was 0.

Take `COc1ccc(NC(=S)Nc2ccc(OCc3ccccc3)cc2)cc1OC`: the manual score was 0.

Turning to `O=C(Cc1ccccc1)Nc1nc(=O)c2ccccc2s1`, the manual score was 0.

`CC(C)=CCC(C)(C)CNC(=O)NC1CCCCC1`: the manual score is 1 (active).

For the compound `Cc1cccc(-n2c(C)nc3sccc3c2=O)c1`, the manual score was 0.
